Test [1] in a line: binders of probe aFSTL3 on microarray, primary screen, stem cell growth factor project, biochemical, small-molecule microarray, fluorescence 635/667 (AID 1064).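 Further: measures binding of the biotinylated anti-FSTL3 antibody to printed compounds.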 The following applies: higher = more signal.
Test [2] can be described thus: binders from COS7 lysate, DM2A8 probe, primary screen, torsin A project, cell lysate, small-molecule microarray, fluorescence 635/667 (AID 1065). The following applies: higher = more signal, COS7 lysate expressing mutant human TOR1A.
Test [3] is described as follows: binders of probe aFGF2 on microarray, primary screen, stem cell growth factor project, biochemical, small-molecule microarray, fluorescence 635/667 (AID 1067).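 Further: measures binding of biotinylated aFGF2 protein to printed compounds on slides; z-score merges feature fluorescence and signal-to-noise across triplicate slides.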 The following applies: higher = more signal.
The nature of test [4]: binders of probe aFGF10 on microarray, primary screen, stem cell growth factor project, biochemical, small-molecule microarray, fluorescence 635/667 (AID 1071).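 Further: score merges 667 nm spot intensity and signal to noise from triplicate slides.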 The following applies: higher = more signal.
In test [5] the target is Neurogenic locus notch homolog protein 2 (Homo sapiens) (UniProt Q04721). In words: Notch2 binders on small-molecule microarrays, primary screen, biochemical, small-molecule microarray, 635 nm fluorescence, stem cell growth factors (AID 1073). The following applies: Notch2 binding, higher = more signal.
Neurogenic locus notch homolog protein 2 (Homo sapiens), sequence (Q04721 whole entry, looked up, canonical isoform): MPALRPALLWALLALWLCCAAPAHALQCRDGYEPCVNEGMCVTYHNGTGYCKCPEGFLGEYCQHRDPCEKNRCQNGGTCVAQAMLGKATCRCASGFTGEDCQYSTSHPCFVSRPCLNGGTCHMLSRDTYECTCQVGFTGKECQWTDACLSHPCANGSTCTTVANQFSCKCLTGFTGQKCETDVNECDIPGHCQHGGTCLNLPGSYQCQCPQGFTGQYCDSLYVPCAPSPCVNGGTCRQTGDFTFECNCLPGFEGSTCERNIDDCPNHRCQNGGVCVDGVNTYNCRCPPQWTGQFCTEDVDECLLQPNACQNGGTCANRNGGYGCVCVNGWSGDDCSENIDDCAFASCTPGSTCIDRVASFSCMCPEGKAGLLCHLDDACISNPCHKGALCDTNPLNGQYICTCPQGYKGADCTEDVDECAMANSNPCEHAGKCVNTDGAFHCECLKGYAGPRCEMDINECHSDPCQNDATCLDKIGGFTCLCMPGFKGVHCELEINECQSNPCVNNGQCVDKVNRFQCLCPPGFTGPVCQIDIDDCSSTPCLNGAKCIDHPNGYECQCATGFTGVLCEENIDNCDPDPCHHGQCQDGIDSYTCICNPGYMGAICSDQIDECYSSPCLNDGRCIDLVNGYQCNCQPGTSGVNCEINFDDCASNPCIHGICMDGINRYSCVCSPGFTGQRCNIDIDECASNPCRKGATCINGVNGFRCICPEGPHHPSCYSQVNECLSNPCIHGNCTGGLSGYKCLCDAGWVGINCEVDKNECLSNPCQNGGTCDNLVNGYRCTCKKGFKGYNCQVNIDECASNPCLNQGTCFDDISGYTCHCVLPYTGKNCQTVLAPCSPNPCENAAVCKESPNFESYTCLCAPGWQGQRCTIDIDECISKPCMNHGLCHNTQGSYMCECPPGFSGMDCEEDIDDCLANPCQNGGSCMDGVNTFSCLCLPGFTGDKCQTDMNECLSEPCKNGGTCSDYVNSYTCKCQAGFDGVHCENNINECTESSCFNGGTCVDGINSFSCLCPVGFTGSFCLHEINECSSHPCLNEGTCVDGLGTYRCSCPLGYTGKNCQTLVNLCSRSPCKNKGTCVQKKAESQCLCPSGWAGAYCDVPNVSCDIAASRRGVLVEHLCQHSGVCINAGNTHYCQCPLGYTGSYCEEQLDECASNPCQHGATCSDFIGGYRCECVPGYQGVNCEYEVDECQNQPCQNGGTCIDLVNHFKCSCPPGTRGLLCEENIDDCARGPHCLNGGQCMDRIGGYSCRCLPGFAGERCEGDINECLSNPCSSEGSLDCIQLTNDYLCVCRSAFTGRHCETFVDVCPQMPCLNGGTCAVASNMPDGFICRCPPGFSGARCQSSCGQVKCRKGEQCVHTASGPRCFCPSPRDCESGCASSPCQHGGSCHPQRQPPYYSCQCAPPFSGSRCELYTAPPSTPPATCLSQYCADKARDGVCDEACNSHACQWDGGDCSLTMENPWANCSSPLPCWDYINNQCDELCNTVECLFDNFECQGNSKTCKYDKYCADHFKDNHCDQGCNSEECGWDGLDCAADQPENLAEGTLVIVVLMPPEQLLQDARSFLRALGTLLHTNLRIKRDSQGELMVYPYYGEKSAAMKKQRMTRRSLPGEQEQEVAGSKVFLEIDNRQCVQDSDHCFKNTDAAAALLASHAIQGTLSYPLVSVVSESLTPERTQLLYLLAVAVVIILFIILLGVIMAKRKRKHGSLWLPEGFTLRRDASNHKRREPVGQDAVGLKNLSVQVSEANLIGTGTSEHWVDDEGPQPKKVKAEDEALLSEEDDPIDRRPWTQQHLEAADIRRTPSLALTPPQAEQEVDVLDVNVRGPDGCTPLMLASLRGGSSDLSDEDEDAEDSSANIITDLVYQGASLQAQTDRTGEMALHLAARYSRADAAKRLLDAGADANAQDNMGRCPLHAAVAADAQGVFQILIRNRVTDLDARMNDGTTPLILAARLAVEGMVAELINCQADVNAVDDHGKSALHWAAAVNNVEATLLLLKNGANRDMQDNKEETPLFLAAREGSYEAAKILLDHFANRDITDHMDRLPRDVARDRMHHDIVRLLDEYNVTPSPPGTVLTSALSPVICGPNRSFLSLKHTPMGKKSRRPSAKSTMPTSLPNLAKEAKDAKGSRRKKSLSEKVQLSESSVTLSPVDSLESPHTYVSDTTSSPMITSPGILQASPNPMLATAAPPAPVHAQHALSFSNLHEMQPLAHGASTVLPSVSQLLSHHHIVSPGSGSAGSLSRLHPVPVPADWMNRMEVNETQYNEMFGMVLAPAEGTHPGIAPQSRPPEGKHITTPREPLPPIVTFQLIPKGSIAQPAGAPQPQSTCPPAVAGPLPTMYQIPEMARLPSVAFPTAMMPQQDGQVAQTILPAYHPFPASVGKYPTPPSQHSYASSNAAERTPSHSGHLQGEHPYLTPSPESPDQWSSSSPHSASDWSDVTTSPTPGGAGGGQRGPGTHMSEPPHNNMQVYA
The target in test [6] is Pro-neuregulin-1, membrane-bound isoform (Homo sapiens) (UniProt Q02297). In words: NRG1 binders on small-molecule microarrays, primary screen, psychiatric disease protein project, biochemical, small-molecule microarray, fluorescence 635/667 (AID 1075).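 Further: score combines 667 nm spot fluorescence with signal to noise.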 As to conditions: NRG1 binding, 635 nm fluorescence, higher = more signal.
Pro-neuregulin-1, membrane-bound isoform (Homo sapiens), sequence (Q02297 whole entry, looked up, the tested form may be a part, canonical isoform): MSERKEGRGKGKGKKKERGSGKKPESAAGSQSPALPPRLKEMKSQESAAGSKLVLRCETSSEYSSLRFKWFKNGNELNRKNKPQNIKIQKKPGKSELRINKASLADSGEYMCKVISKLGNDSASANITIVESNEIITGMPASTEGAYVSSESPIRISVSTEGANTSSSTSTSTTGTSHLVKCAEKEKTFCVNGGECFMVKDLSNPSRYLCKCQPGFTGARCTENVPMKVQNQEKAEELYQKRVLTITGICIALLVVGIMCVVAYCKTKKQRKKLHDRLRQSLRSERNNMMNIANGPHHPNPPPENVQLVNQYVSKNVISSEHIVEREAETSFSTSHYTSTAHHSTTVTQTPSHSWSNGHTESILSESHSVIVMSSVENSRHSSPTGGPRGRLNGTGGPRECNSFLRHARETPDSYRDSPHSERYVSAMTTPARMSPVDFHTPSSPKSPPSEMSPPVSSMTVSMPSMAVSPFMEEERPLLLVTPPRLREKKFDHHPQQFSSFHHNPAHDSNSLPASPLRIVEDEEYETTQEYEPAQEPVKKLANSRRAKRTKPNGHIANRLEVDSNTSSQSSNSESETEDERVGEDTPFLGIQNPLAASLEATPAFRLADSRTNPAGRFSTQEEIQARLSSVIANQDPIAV
Test [7] relates to Neuregulin-1 EGF-like domain. In words: binders of neuregulin-1 EGF-like domain, primary screen, biochemical, small-molecule microarray, 635 nm fluorescence (AID 1081).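 Further: binding of the protein to compounds printed on small-molecule microarray slides.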 The following applies: small-molecule microarray binding, higher = more signal.
Test [8] is described as follows: FRG1 promoter luciferase signal modulators, primary screen, FRG1 inhibition for FSHD, cell-based, C2C12 myotubes, firefly/Renilla luciferase, luminescence (AID 1084). As to conditions: higher = more signal, called active from +8 up or from −8 down.
The nature of test [9]: binders of probe aFST on microarray, primary screen, stem cell growth factor project, biochemical, small-molecule microarray, fluorescence 635/667 (AID 1086).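 Further: score merges 667 nm fluorescence with signal-to-noise of each printed compound spot.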 The following applies: higher = more signal.
The nature of test [10]: binders of probe aHhip on microarray, primary screen, stem cell growth factor project, biochemical, small-molecule microarray, fluorescence 635/667 (AID 1087).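 Further: score merges spot fluorescence at 667nm with spot signal to noise ratio.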 The following applies: higher = more signal.

Each structure is given as a SMILES string. Activity calls are given as the source filed them.

With `COCCOC(=O)N1C(=O)[C@@]2(c3cc(C#CC4=CCCCC4)ccc31)[C@H](c1ccc(O)cc1)N1[C@H](c3ccccc3)[C@H](c3ccccc3)OC(=O)[C@H]1[C@@H]2C(=O)N1CCCCCCC1`, the composite z-score was 2.57 in test [1]; -0.264 in test [2]; -0.06 in test [3]; 0.0509 in [4]; 0.521 in test [5]; 0.292 in test [6]. Further, the results for the composite z-score in test [7], in test [9] and in [10] were 0.359, 0.547 and 0.294, respectively. Besides, the z-score in test [8] is 0.0812 (inactive).

With `COCCOC(=O)N1C(=O)[C@@]2(c3cc(C#CCC(C(=O)OC)C(=O)OC)ccc31)[C@H](C(=O)N1CCN(c3ncccn3)CC1)[C@H]1C(=O)O[C@H](c3ccccc3)[C@H](c3ccccc3)N1[C@@H]2c1ccc(O)cc1`, the composite z-score in test [1] was -0.0797; in test [2], 1.47; in test [3] it was 0.0051; in [4] it was 0.579; in test [5] it was 1.08; in test [6], 1.07. Further, the composite z-score in [7] is 1.2; in [9] it was -0.304; in [10], 0.0623. Further, the z-score in [8] is -0.24 (inactive).

As for `O=C1C2C=CC(C(O)C#Cc3ccccc3)N(Nc3ccccc3)C2C(=O)N1c1ccccc1` (stereo not given), the composite z-score in test [1] is 0.532; in test [2], -0.17; in test [3], -0.0316; in test [4], 0.208; in test [5], 1.46; in [6] it was 1.74. Besides, the composite z-score in [7] was 1.24; in test [9] it was 0.246; in test [10], -0.226. Also, in test [8], the z-score is 0.818 (inactive).

Consider `CCOC(=O)C[C@H]1[C@H](OC(=O)c2ccccc2-c2ccccc2)[C@@H](NC(=O)c2ccc(-c3ccccc3)cc2)c2cc(OCCCO)ccc2N1C(=O)Cc1ccc(OC)cc1`, for which the composite z-score in test [1] is -0.191; in test [2], -0.0021; in test [3], -0.0642; in [4] it was 0.389; in test [5] it was 0.212; in test [6], -0.109. Besides, the composite z-score is 0.373 in test [7], 0.437 in test [9] and -0.0346 in [10]. Further, in test [8], the z-score is 0.524 (inactive).

With `CCOC(=O)C1=CCC(c2cccc3ccccc23)N(S(=O)(=O)c2ccc(C)cc2)C1` (stereo not given), the composite z-score in [1] is 0.609; in [2], -0.0897; in test [3], 0.0346; in [4], 0.323; in test [5], 1.46; in test [6], 1.21. Also, the figures for the composite z-score in [7], in [9] and in test [10] were 1.01, 0.95 and -0.0237, respectively. For the same compound, in test [8], the z-score was -1.05 (inactive).

Consider `CO[C@H]1COC(=O)[C@H](C)NC(=O)CC=C[C@@H](C)[C@H](NS(=O)(=O)c2ccc(C)cc2)COC(=O)CC=C[C@@H]1C`, for which the composite z-score was -0.734 in test [1]; 1.84 in test [2]; -0.172 in test [3]; 0.0871 in [4]; -0.543 in [5]; -0.455 in test [6]. Also, the results for the composite z-score in test [7], in [9] and in test [10] were -0.775, 0.0005 and -0.199, respectively. The z-score in test [8] is -1.27 (inactive).

For `COC(=O)Cn1c(C(=O)N2CCCC2)cc2c1C[C@H]1CN(C(=O)c3ccccc3)[C@@](Cc3ccccc3)(C(=O)OC)[C@@H]21`, the composite z-score is 0.0841 in [1]; -0.0841 in test [2]; 0.0915 in test [3]; 0.381 in [4]; 1.56 in test [5]; 1.96 in test [6]. In addition, the composite z-score in test [7] was 1.17; in test [9] it was 0.76; in test [10], -0.119. Further, the z-score in test [8] is 1.07 (inactive).

For `Cc1ccc(N2C(=O)c3ccccc3[C@](C)(C(=O)O)[C@@H]2c2ccc(CO)cc2)nc1`, the composite z-score in [1] is 1.5; in test [2], -0.461; in test [3] it was -0.224; in test [4] it was -1.1; in test [5], -1.52; in test [6], 1.91. The composite z-score in test [7] is -0.402; in test [9], -0.663; in [10], -0.181. In test [8], the z-score was 0.744 (inactive).

With `C=C(C(=O)CC[C@H](OC(=O)c1ccccc1-c1ccccc1C(=O)O)c1ccc(CO)o1)C(C)C`, the composite z-score was -0.547 in [1]; -0.113 in test [2]; -0.0974 in test [3]; 0.959 in test [4]; -0.0673 in test [5]; 1.25 in test [6]. Moreover, the composite z-score in [7] is 1.33; in test [9] it was 0.0357; in test [10], -0.0645. Moreover, the z-score in test [8] is 0.112 (inactive).

On to `CN(C)CCCC[C@@H]1NC(=O)[C@@H]2C[C@H](C(=O)O)[C@H](c3ccc(O)cc3)N2C1=O`, for which the composite z-score in test [1] was 0.491; in test [2] it was 0.738; in [3] it was -0.128; in test [4], 0.217; in test [5], -0.0401; in test [6] it was 0.237. In addition, the results for the composite z-score in [7], in [9] and in test [10] were 1.28, 0.212 and -0.279, respectively. Besides, the z-score in test [8] was 1.7 (inactive).

As for `COC(=O)[C@@]1(Cc2ccccc2CN=[N+]=[N-])N=C(c2ccc(OCCCO)cc2)O[C@H]1c1ccccc1N=[N+]=[N-]`, the composite z-score in test [1] was 0.127; in test [2], -0.523; in test [3], -0.0004; in [4], -0.259; in [5], 0.167; in test [6], 1.09. Moreover, the composite z-score was found to be 1.13 in test [7], 0.19 in [9] and 0.0826 in test [10]. The z-score in test [8] was 1.17 (inactive).

Take `CN(C)C(=O)[C@@]1(Cc2ccccc2N=[N+]=[N-])N=C(c2ccc(OCCCO)cc2)O[C@H]1c1ccccc1CN=[N+]=[N-]`: the composite z-score in test [1] amounted to 0.832; in test [2], 2.05; in test [3], 0.0914; in test [4], 0.665; in test [5], 1.56; in test [6], 1.56. The composite z-score in [7] amounted to 1.23; in test [9], 0.961; in test [10], 0.0274. Moreover, the z-score in test [8] is -2.27 (inactive).

For the compound `C=C(COC)/C(=C/C[C@H](OC(C)=O)c1ccc(OCCO)cc1)c1cnc2ccccc2c1`, the composite z-score in test [1] is 0.0732; in test [2] it was 0.0548; in test [3], 0.0001; in test [4], 0.765; in test [5], 1.41; in [6], -0.0967. For the same compound, the composite z-score worked out at 0.99 in test [7], 0.372 in test [9] and 0.176 in test [10]. For the same compound, in [8], the z-score was 0.345 (inactive).

(Values after PubChem BioAssay.)
